Source: PubChem BioAssay (NCI)
About 83,000 compounds went through this panel and 20% of them were active in at least one assay; those are over-represented in the sample as a whole.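 Values shown are percent growth following 48 h exposure of cells in 96-well plates to a single concentration of compound; below 10 was considered active.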 Activity calls are given as the source filed them.

Test system: CAKI-1 renal
Experiment: NCI-60 one-dose screen, 48 h (100 = growth as untreated, 0 = no growth, -100 = all killed)
Conditions: 10 µM unless noted
Method: Growth inhibition of the CAKI-1 human tumor cell line is measured as a screen for anti-cancer activity. Cells are grown in 96 well plates and exposed to the test compound for 48 hours. Compounds are tested at a single concentration, which is 10^-5 M for most compounds. The reported endpoint is percent growth (GI% or GIPRCNT), where numbers from 0 - 100% represent growth inhibition, and numbers from -100% - 0 represent cell death. For example, a value of 40 represents 60% growth inhibition. A value of 0 means no net growth occurred over the course of the experiment. A value of -40 indicates 40% of cells at the beginning of the experiment died by the end of the experiment. A value of -100 means all cells are dead at the end of the experiment.
NCI-60 Human Tumor Cell Lines Screen was performed using the standard one-dose NCI protocol, which is described in more detail at https://dtp.cancer.gov/discovery_development/nci-60/default.htm.
Compounds with GIPRCNT values below 10 were considered active. Activity score was based on GIPRCNT using the following formula: […]
Score is 0 for GIPRCNT values of 100 or above, 50 for GIPRCNT values of 0, and 100 for GIPRCNT values of -100.

| Structure (SMILES) | growth |
| --- | --- |
| N#C/C(=C\c1ccc2c(c1)OCO2)c1ccccc1 | 58.9% (inactive) |
| CCN1CCCC(N2c3ccccc3Sc3ccccc32)C1 (stereo not given) | 101% (inactive) |
| CCCCCCCCCc1ccc(OC(C)=O)cc1 | 103% (inactive) |
| CSCC[C@@H]1C(=O)N(C)[C@H](C(C)(C)C)N1C(=O)c1ccccc1 | 100% (inactive) |
| Cc1cc(Nc2ccc3c(c2)OCO3)c2cc3c(cc2n1)OCO3 | 19.5% (inactive) |
| CN1CCCN(C(c2ccccc2)c2ccc(Br)cc2)CC1 (stereo not given) | 49.2% (inactive) |
| COC(=O)C1=C(C)C(=O)CC1 | 116% (inactive) |
| Cc1c(-c2ccc(C3CCCCC3)cc2)nc2ccc(F)cc2c1C(=O)O | -2.23% (active) |
| OCc1cccnc1 | 35.5% (inactive) |
| CCC1CCC(C)NC1 (stereo not given) | 102% (inactive) |
| NNC(=O)c1ccccc1N | 104% (inactive) |
| CC(=O)Oc1c(Cl)cccc1-c1ccccc1 | 98.3% (inactive) |
| CCNc1ncnc2[nH]ncc12 | 93% (inactive) |
| Cc1cc2c3ccc(C)[n+](C)c3ccc2n1C | 58.1% (inactive) |
| CN(C)CCOC(=O)Nc1ccc(Cc2ccc(NC(=O)OCCN(C)C)cc2)cc1 | 73% [100 µM] (inactive) |
| C=C(C)COc1ccc(C(C)(C)C)cc1 | 96.2% (inactive) |
| NNC(=O)N/N=C1\C(=O)N(c2nccs2)C(=O)C(=O)C1c1nc2ccccc2s1 (stereo not given) | 96.7% (inactive) |
| C[n+]1cc2cc3c(cc2c2ccccc21)OCO3 | 102% (inactive) |
| COc1ccc(-c2csc(NC(=O)Nc3nc(-c4ccc(OC)cc4)cs3)n2)cc1 | 81.5% (inactive) |
| CCOC(C=O)OCC | 97.8% (inactive) |

| Structure (SMILES) | growth |
| --- | --- |
| CCCCCCCCCCCCCCCCCC(=O)NCCNC(=O)CCCCCCCCCCCCCCCCC | 83.3% (inactive) |
| COc1cc2c(c(OC)c1OC)-c1ccc(SC)c(=O)cc1[C@@H](NC1OC(CO)C(O)C(O)C1O)CC2 (stereo not given in full) | 18.7% (inactive) |
| S=C=Nc1ccc2ccccc2c1 | 87.7% (inactive) |
| CN(C(=S)S(=O)(=O)C12CC3CC(CC(C3)C1)C2)c1ccccc1 | 81.8% (inactive) |
| CC(C)(C)CC1(C)NC(=O)NC1=O (stereo not given) | 102% (inactive) |
| O=S(=O)(O)c1cccnc1 | 95.2% (inactive) |
| CC1CC2C3CCC4=CC(=O)CCC4(C)C3CCC2(C)C1(O)C(=O)CO (stereo not given) | 94.9% (inactive) |
| CC(=O)c1cccc(NS(=O)(=O)c2ccc(C)cc2)c1 | 81.6% (inactive) |
| C/C(O)=C(/C=N\C(=S)Nc1ccc(S(=O)(=O)Nc2nccs2)cc1)C(=O)Nc1ccccc1C | 91.9% (inactive) |
| COC(=O)c1ccccc1C(=O)c1c(C)cc(C)cc1C | 96.4% (inactive) |
| Nc1ccc2ccccc2c1-c1c(N)ccc2ccccc12 | 28.6% (inactive) |
| CC1CCC(C)(C)c2ccccc21 (stereo not given) | 96.5% (inactive) |
| CC(C)=CCC[C@@H](C)[C@H]1CC[C@@]2(C)C3=C(CC[C@]12C)[C@@]1(C)CC[C@H](O)C(C)(C)[C@@H]1CC3 | 99.1% (inactive) |
| CCOC(=O)/C(O)=C(\C=N\C(=S)Nc1ccc(Cl)c(Cl)c1)C(=O)OCC | 89.2% (inactive) |
| NNc1ncccn1 | 102% (inactive) |
| CCOC(=O)Nc1nccs1 | 103% (inactive) |
| N#Cc1ccc2nc[nH]c2c1 | 95% (inactive) |
| CN(C)c1ccc2c(N(C)C)cc(N(C)C)nc2c1 | 68.6% (inactive) |
| O=C(O)c1ccccc1Cc1ccc2c(c1)CCCC2 | 98.5% (inactive) |
| Cc1cccc(C)c1NC(=S)/N=C\c1c(O)[nH]c(=O)[nH]c1=O | 96.5% (inactive) |
